From PubChem BioAssay AID1454 (National Center for Advancing Translational Sciences (NCATS), 2008)
The whole screen tested about 130,000 compounds, of which about 550 (0.42%) were called active. Roughly 4% stayed inconclusive and do not appear here. The entries come from a sample that favours actives as a whole. Values without a mark were called inactive. Calls follow the shape of the dose curve; as a rule, active = well fitted inhibition curve with a large enough effect; inconclusive = small, poorly fitted or top-dose-only effect, or effect the other way; inactive = flat fitted curve, though single readings scatter.

test: qHTS Assay for Inhibitors of the ERK Signaling Pathway using a Homogeneous Screening Assay; Stimulation with EGF; conditions: HEK293-V1b, EGF-stimulated phospho-ERK AlphaScreen; series mostly up to 11.5 µM; activity change, negative = inhibition: at the top concentration; also: nearly all actives have a fitted effect of over 55% in size;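 as to activity change, negative = inhibition: plate controls were stimulated vehicle wells for no effect and unstimulated vehicle basal for full effect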
From the text: NIH Chemical Genomics Center [NCGC]
NIH Molecular Libraries Screening Centers Network [MLSCN]
Assay Submitter (PI): Dr. Wei Zheng, NCGC/NIH
The Ras/extracellular-signal-regulated kinase (ERK) mitogen activated protein (MAP) kinase signaling pathway (ERK1/2 cascade) plays a key role in transmitting signals from the cell surface to the nucleus (Nishida and Gotoh 1993; Chang and Karin, 2001). The cascade is initiated by the small G-protein Ras, which recruits Raf from the cytosol, where activation occurs. Alternatively, this pathway can be activated by elevating intracellular cAMP, or by activation of a receptor tyrosine kinase as epidermal growth factor receptor.
Activation of the ERK pathway is essential in increased cell division and cell survival. Sustained and constitutive activation of the ERK pathway, however, has been linked to uncontrolled cell proliferation, increased cell survival, and tumor progression. Thus, the ERK has been as an attractive target for cancer chemotherapy in the past few years (Sebolt-Leopold and Herrera, 2004). Given its physiological and pathological importance, assessment of ERK phosphorylation has been broadly performed in both basic research and drug discovery. Most assays for the measurement of ERK phosphorylation use the antibody-based detection methods, such as western blot and ELISA. These assays require multiple reagent additions with cell wash steps and are not suitable for high throughout screening.
The current cell-based ERK phosphorylation assay was performed using AlphaScreen platform. AlphaScreen is a two bead-based proximity-dependent chemical energy transfer luminescent assay platform. The assay reagents (ERK SureFire(TM) kit) were supplied from TGR BioSciences (Australia). In the presence of specific antibodies, phosphorylated ERK will bring "donor" and "acceptor" beads to a proximity range (<200 nm), and subsequently lead a chemical luminescent reaction upon exciting donor beads with 680 nm laser. To exclude the assay-related false positives, we used a biotinylated rabbit IgG to perform counter-screen. The biotinylated antibody mimics the phosphorylated ERK1/2 for bringing streptavidin coated beads and protein-A coated beads to a proximity range for the AlphaScreen detection.
NCGC Assay Protocol Summary:
HEK293 cells stably expressing type-1 vasopressin receptor (V1b) were maintained in DMEM medium (Invitrogen, Carlsbad, CA) at 37C under a humidified atmosphere containing 5% CO2 and 95% air. The medium contained 10% FBS, 2 mM L-glutamine, non-essential amino acid, pyruvate and 50 U/ml penicillin and 50 ug/ml streptomycin (Invitrogen). The aliquots of frozen cells were stored at -135C and used for the compound screening. All compounds were screened as titrations from 0.6 nM to 46 uM final concentration. Epidermal growth factor (EGF) was used to stimulate the ERK phosphorylation pathway. The ERK phosphorylation in cells was determined using an AlphaScreen assay kit provided by […]. Data were normalized to the controls for basal activity (DMSO only) and 100% activation (25 nM EGF). AC50 values were determined from concentration-response data modeled with the standard Hill equation.
(1) Seed 4 ul/well of resuspended frozen HEK293 cells containing 2000 cells in white 1536-well plates for overnight with 1% FBS at 37C under a humidified atmosphere containing 5% CO2 and 95% air.
(2) Add 23 nL compounds in DMSO solution. The final titration was 0.6 nM to 46 uM.
(3) Incubate at 37C for 30 min.
(4) Dispense 0.5uL EGF (25 nM in final)
(5) Incubate at 37C for 5 min.
(6) Dispense 0.5uL of 1:2 diluted 5x lysis buffer.
(7) Incubate at 37C for 10 min.
(8) Dispense 1.5uL of mixture of activation buffer and reaction buffer with AlphaScreen beads (streptavidin donor beads and protein-A acceptor beads, 10 ng/well for each).
(9) Incubate at room temperature for 5 hr.
(10) Detect the assay plate in an EnVision plate reader (PerkinElmer) using the AlphaScreen detection mode.
[…]
Potency is read from the fitted curve at half-maximal effect.

Structure (SMILES)	activity change, negative = inhibition	Potency
COc1ccc(N2CCN(C(=O)/C(C#N)=C/c3ccccc3)CC2)cc1	8.33%	
Cc1nn(-c2ccccc2)c(C)c1/C=C/C(=O)OC(C)C(N)=O (stereo not given)	-1.64%	
COc1ccc(OC)c(NC(=O)N[C@H](Cc2ccccc2)C(=O)NN)c1	2.4% [at 57.5 µM]	
CC(=O)N(OCc1ccc(OC(C)C)c(Cl)c1)C(C)=O	3.04% [at 57.5 µM]	
CCOC(=O)CN(C(=O)COc1nc(-c2ccccc2)cc(C)c1C#N)c1ccc(F)cc1	3.15% [at 57.5 µM]	
COc1ccc(NC(=O)N2CCC(Cc3ccccc3)CC2)cc1	-15.1%	
CCN(CC)S(=O)(=O)c1ccc(OC(C)C)c(N)c1	2.99%	
Cc1c(Cc2ccccc2)c(=O)oc2cc(OCC(N)=O)ccc12	-6.39%	
CC1CCCCC1NC(=O)CO/N=C/c1ccc(OC(F)F)cc1 (stereo not given)	-9.33%	
Cc1cc(C)nc(NC(=O)/C=C/c2ccc(Cl)cc2)n1	-5.42% [at 57.5 µM]	
Oc1ccc(N=Cc2c(O)ccc3ccccc23)cc1	-7% [at 57.5 µM]	
Clc1ccc(Nc2ncnc3c2nnn3Cc2ccccc2)cc1	5.96% [at 57.5 µM]	
CC1(C)CC(N(Cc2ccccc2)C(=O)Cc2ccccc2)CCO1 (stereo not given)	9.74%	
CCOc1ccccc1N1CN(Cc2ccccc2)CNC1=S	1.39% [at 57.5 µM]	
COc1ccc(Cc2nnc(NC(=O)c3cc(OC)c(OC)c(OC)c3)s2)cc1OC	1.01%	
Nc1nnc(SCn2nnc3ccccc3c2=O)s1	-7.57%	
O=C(COC(=O)c1ccccc1)Nc1cccc(S(=O)(=O)N2CCOCC2)c1	-7.82%	
O=C(COC(=O)c1ccc(S(=O)(=O)Nc2ccccc2)cc1)NCC1CCCO1 (stereo not given)	12.7% [at 57.5 µM]	
CN=C1C=C/C(=N/N=c2\ccn(O)cc2C)C=C1C		17.8 µM (active)
O=C(COc1ccc(Cl)cc1[N+](=O)[O-])N1CCCCC1	-19.8%	
Cc1cc(Oc2ccc(Cl)cc2)nc(SCC(=O)c2ccccc2)n1	5.47%	
CCNC(=O)CC1C(=O)N(c2ccc(F)cc2)C(=O)N1Cc1cccs1 (stereo not given)	-4.27%	
Cc1ccnc(NC(=O)c2ccc(Cl)c([N+](=O)[O-])c2)c1	-6.64%	
COc1ccc(Cl)cc1C(=O)NNC(=O)c1nc2nc(C)cc(C)n2n1	-1.38% [at 57.5 µM]	
CC1(C)OC(=O)C(=CSc2ccc(C(C)(C)C)cc2)C(=O)O1	-2.11%	
Cc1cccc(N2CCN(Cc3nc(C4CC4)no3)CC2)n1	2.16% [at 57.5 µM]	
Cc1nc(S(=O)(=O)c2ccc(Br)cc2)nc2c1CCC2	4.23%	
O=C(CSc1nc2ccccc2s1)Nc1ccc(C(=O)O)cc1	8.22% [at 57.5 µM]	

Structure (SMILES)	activity change, negative = inhibition	Potency
N#C/C(=C\C1=C(N2CCOCC2)C(=C\c2ccccc2)/CC1)C(=O)Nc1ccccc1F		7.08 µM (active)
COCC1CCCN(Cc2nc(-c3ccc4c(c3)OCO4)no2)C1 (stereo not given)	2.16%	
Cc1cc(=O)oc2c(C(=O)c3ccccc3)c(OCC(N)=O)ccc12	1.12% [at 57.5 µM]	
O=C(CN1CCCCC1)Nc1ccccc1Cl	-9.35%	
Cc1ccc(N/C=C/C(=O)c2ccccc2)cc1C	2.85%	
OCC1(Cc2ccccc2C(F)(F)F)CCN(Cc2ccncc2)CC1	-17.7% [at 57.5 µM]	
COc1ccc(C(=O)N/N=C2\CCS(=O)(=O)c3ccc(F)cc32)cc1OC	-0.3% [at 57.5 µM]	
CCN1CCN(C(=O)c2ccc(CN(c3ccc(C)c(C)c3)S(C)(=O)=O)cc2)CC1	-11.4%	
CCOc1ccc(/C=C(/NC(=O)c2ccccc2)C(=O)NCCC(=O)O)cc1	-5.71%	
COC(OC)c1ccnc(SCc2ccccc2Cl)n1	-7.52% [at 57.5 µM]	
COCCNc1nc2nonc2nc1N1CCCC1c1nccs1 (stereo not given)	-14.3%	
N#C/C(=C\c1ccccc1C(F)(F)F)C(=O)Nc1ccccc1F	-4.8%	
CCOC(=O)c1c(C)oc(C)c(C(=O)OCC)c1=O	0.8% [at 57.5 µM]	
CC(=O)Oc1c2c(c3c(c1CC=C(C)C)O[C@@]14C(=CC5CC1C(C)(C)OC4(C/C=C(\C)C(=O)O)C5=O)C3=O)OC(C)(CCC=C(C)C)C=C2 (stereo not given in full)		25.1 µM (active)
O=C1CC(c2c(F)cccc2Cl)C(n2cncn2)C(O)=C1C1NCCc2ccccc21 (stereo not given)	-2.18%	
COC(=O)C1=C(N)Oc2cc(C)[nH]c(=O)c2C1c1ccc(Cl)cc1 (stereo not given)	-16.6% [at 57.5 µM]	
Cc1c(C(=O)O)nnn1-c1nonc1N	-6.38%	
CCNC(=O)c1ccc(OCC(=O)Nc2ccc(F)cc2)c(OC)c1	-6.79% [at 57.5 µM]	
COc1ccc(NC(=S)NCCNC(C)=O)cc1	-28.6%	
CC(=O)Nc1ccc(-c2csc(NC(=O)Nc3ccccc3)n2)cc1		25.1 µM (active)
COc1ccc(N2CCC(CNC(=S)Nc3c(C)cccc3C)C2)cc1 (stereo not given)		12.6 µM (active)
O=C(NCc1ccco1)C(=O)c1cn(CC(=O)N2CCCCCC2)c2ccccc12	-3.82%	
CN(C)CCCn1c(SCCN2C(=O)c3ccccc3C2=O)nc2ccccc2c1=O	-9.18%	
COc1cc2nc(Cl)nc(NCCO)c2cc1OC	1.73% [at 57.5 µM]	
NC(=O)COc1ccc(NC(=O)c2ccccc2-c2ccccc2)cc1	-15.3%	
Cc1cc(=O)[nH]c(S)c1C#N	-5.86% [at 57.5 µM]	
CCC(=O)OCCNc1nc(-c2ccccc2)nc2ccccc12	8.44%	
